For 6 compounds, z-score and composite z-score results are on record in PubChem BioAssay.

“And” between values parts separate entries of the source, which are not always exact repeats. Equal values may be shown once. The source made the active and inactive calls. Unless noted, how the calls were made is not given here.

The nature of test [1]: compound effects on lung adenocarcinoma cell viability – A549, calcein-AM fluorescence, 48 h, basal, profiling panel (AID 1162). Further: test concentration not given here. Conditions: higher = more signal.
Test [2] in a line: compound effects on differentiated 3T3-L1 adipocyte viability – cell-based, 3T3-L1 adipocytes, calcein-AM fluorescence, 48 h, basal, profiling panel (AID 1163). Further: test concentration not given here. Conditions: 3T3-L1 adipocytes viability, higher = more signal.
Test [3] in a line: compound effects on hepatocellular carcinoma cell viability – HepG2, calcein-AM fluorescence, 48 h, basal, profiling panel (AID 1164). Further: test concentration not given here. The conditions noted are these: higher = more signal.
A short description of test [4]: compound effects on multiple myeloma cell viability – MM1S, calcein-AM fluorescence, 48 h, basal, profiling panel (AID 1165). Further: test concentration not given here. The conditions noted are these: higher = more signal.
Test [5] in a line: calcein-AM signal in unstimulated myeloma cells – cell-based, calcein-AM fluorescence, 48 h, PK04 Diversity Set, profiling panel (AID 1166).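 Further: cells grown under basal conditions without added stimulus; test concentration not given here.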 Conditions: RPMI8226 myeloma viability, higher = more signal.
Test [6] is described as follows: JC-1 mitochondrial signal, unstimulated HepG2 cells – cell-based, JC-1 fluorescence, 24 h, 100 nL compound, profiling panel (AID 1167). Further: test concentration not given here. The conditions noted are these: HepG2 mitochondrial potential, higher = more signal.
Test [7] can be described thus: JC-1 mitochondrial signal, unstimulated adipocytes – cell-based, JC-1 fluorescence, 3T3-L1 adipocytes, 24 h, 100 nL compound, profiling panel (AID 1168). Further: test concentration not given here. The conditions noted are these: JC-1 mitochondrial fluorescence, higher = more signal, called active from +8 up or from −8 down.
Test [8] is described as follows: JC-1 mitochondrial signal, unstimulated myeloma cells – cell-based, JC-1 fluorescence, RPMI8226, 24 h, 100 nL compound, profiling panel (AID 1169). Further: test concentration not given here. The conditions noted are these: JC-1 mitochondrial potential fluorescence, higher = more signal.
Test [9] in a line: JC-1 mitochondrial signal, unstimulated MM1S myeloma – cell-based, JC-1 fluorescence, 24 h, 100 nL compound, profiling panel (AID 1170). Further: test concentration not given here. The conditions noted are these: MM1S mitochondrial potential, higher = more signal.
Test [10] is described as follows: resazurin metabolic signal in A549 cells – cell-based, resazurin fluorescence, 24 h, PK04 Diversity Set, profiling panel (AID 1171). Further: test concentration not given here. The conditions noted are these: A549 viability, higher = more signal, called active from +8 up or from −8 down. Background: The colour change of resazurin is a common sign of viable cells or microbes.
Test [11] in a line: resazurin metabolic signal in HepG2 cells – cell-based, resazurin fluorescence, 24 h, PK04 Diversity Set, profiling panel (AID 1172). Further: test concentration not given here. The conditions noted are these: HepG2 viability, higher = more signal.
Test [12] is described as follows: budding yeast growth changes without added modifier – OD600, strain BY4716, 24 h, basal condition, primary screen (AID 1173). Conditions: S. cerevisiae BY4716 growth, OD600, 24 h; higher = more signal, called active from +8 up or from −8 down.
A short description of test [13]: viability profiling in MM1S myeloma cells – cell-based, resazurin fluorescence, basal, 24 h, PK04 Diversity Set, profiling panel (AID 1174). Further: test concentration not given here. Conditions: higher = more signal, called active from +8 up or from −8 down.
The target in test [14] is Dihydroorotate dehydrogenase (quinone), mitochondrial (Plasmodium falciparum (isolate 3D7)) (UniProt Q08210). The test can be described thus: inhibition of P. falciparum DHODH – biochemical, C-terminal His tag, absorbance 600 nm, primary screen (AID 1175).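 Further: recombinant parasite enzyme with a five histidine tag at its C terminus; test concentration not given here.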 Conditions: PfDHODH enzyme, DCIP absorbance 600 nm; higher = more signal, called active from +8 up or from −8 down.
Chain of Dihydroorotate dehydrogenase (quinone), mitochondrial (Plasmodium falciparum (isolate 3D7)) (Q08210 whole entry, looked up): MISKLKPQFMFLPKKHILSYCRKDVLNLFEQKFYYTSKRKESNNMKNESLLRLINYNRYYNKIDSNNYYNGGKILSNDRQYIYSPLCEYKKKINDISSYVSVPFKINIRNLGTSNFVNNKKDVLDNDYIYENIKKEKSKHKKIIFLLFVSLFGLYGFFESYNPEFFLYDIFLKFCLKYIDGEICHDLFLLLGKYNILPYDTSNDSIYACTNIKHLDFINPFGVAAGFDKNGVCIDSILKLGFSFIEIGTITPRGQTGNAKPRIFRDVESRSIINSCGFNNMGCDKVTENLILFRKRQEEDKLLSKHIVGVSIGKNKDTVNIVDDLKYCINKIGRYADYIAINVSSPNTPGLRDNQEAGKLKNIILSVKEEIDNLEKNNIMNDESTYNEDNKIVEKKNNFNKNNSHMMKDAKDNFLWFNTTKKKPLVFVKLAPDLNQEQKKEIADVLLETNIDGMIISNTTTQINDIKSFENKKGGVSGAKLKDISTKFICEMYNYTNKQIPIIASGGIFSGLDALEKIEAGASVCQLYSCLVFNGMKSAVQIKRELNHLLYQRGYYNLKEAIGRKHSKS
A short description of test [15]: inhibition of PAO1 biofilm formation – strain PAO1, LB-PBS medium, absorbance 600 nm, primary screen (AID 1176). Further: test concentration not given here. Conditions: P. aeruginosa PAO1 growth/biofilm, A600, 12 h; higher = more signal.
A short description of test [16]: growth modulation of vineyard yeast isolate – strain RM11-1a, OD600, basal, 24 h, primary screen (AID 1177).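 Further: cultures grown under basal conditions with no added stressor; test concentration not given here.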 The conditions noted are these: S. cerevisiae RM11-1a growth, OD600, 24 h; higher = more signal, called active from +8 up or from −8 down.
A short description of test [17]: growth of efflux-deficient E. coli DRC39 – strain DRC39, OD650, 24 h, E. coli filamentation inducers, primary screen (AID 1178).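 Further: growth measured as culture turbidity by optical density at 650 nm; test concentration not given here.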 Conditions: E. coli DRC39 acrAB, higher = more signal, called active from +8 up or from −8 down.
Test [18] is described as follows: growth of efflux-deficient E. coli DRC39 – strain DRC39, OD650, 48 h, E. coli filamentation inducers, primary screen (AID 1179).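 Further: screen aims at cell division blockers that make cells filament.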 The conditions noted are these: E. coli DRC39 delta-acrAB growth, higher = more signal, called active from +8 up or from −8 down.
A short description of test [19]: viability profiling in RPMI8226 myeloma cells – cell-based, resazurin fluorescence, basal, 24 h, PK04 Diversity Set, profiling panel (AID 1180).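 Further: RPMI8826 multiple myeloma cell line at 5000 cells per well; test concentration not given here.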 Conditions: higher = more signal.
The target of test [20] is E3 ubiquitin-protein ligase XIAP (Homo sapiens) (UniProt P98170). Kind of test: small molecules binding XIAP protein – biophysical, small-molecule microarray, fluorescence 635 nm, primary screen (AID 1181).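 Further: score merges 667 nm emission and signal to noise over triplicate slides.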 The conditions noted are these: higher = more signal.
Chain of E3 ubiquitin-protein ligase XIAP (Homo sapiens) (P98170 whole entry, looked up): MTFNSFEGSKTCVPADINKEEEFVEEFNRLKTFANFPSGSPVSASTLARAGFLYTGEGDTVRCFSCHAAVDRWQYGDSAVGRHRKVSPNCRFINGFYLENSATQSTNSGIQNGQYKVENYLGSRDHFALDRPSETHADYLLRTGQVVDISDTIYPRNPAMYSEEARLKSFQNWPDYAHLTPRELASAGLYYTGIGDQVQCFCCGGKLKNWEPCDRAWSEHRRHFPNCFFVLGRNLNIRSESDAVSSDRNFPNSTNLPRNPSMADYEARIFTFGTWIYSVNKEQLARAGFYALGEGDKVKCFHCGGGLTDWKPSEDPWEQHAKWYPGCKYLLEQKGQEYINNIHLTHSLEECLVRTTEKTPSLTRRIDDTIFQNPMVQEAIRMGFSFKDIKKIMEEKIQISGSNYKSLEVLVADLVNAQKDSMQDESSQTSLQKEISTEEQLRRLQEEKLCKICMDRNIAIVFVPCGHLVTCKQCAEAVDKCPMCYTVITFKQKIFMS

Turning to `CC(C)=CCCC(C)=CCON=C1C[C@@H](O)[C@@H](O)[C@@H]2[C@@H]3C(=O)N([C@@H](C)c4ccccc4)C(=O)[C@@H]3CC[C@H]12`, the z-score was 0.0319 in [1]; 0.2 in test [2]; 0.446 in test [3]; -2.88 in test [4]; -0.0017 in test [5]; 0.374 in test [6]. The z-score in [7] is 1.08 (inactive); in [8] it was 0.0351; in test [9], -1.78; in test [10], -1.38 (inactive); in test [11] it was -1.03; in test [12] it was -3.41 (inactive). Also, the z-score in test [13] was -0.339 (inactive); in test [15], 0.365 (inactive); in [16] it was -2.18 (inactive); in test [17], -1 (inactive); in test [18], -0.666 (inactive); in test [19], -0.637. Also, the composite z-score is -1.48 (inactive) in test [14] and 0.104 in [20].
`C=C[C@@H](C)[C@H](O)c1ccc(O)c2ccccc12`: the z-score in test [1] is -0.529 and -0.709; in test [2], -0.134 and 0.136; in test [3], -0.988 and -0.789; in test [4], -2.66 and -2.63; in [5], -0.808 and -0.695; in [6], -1.66 and -1.91. The z-score in test [7] is -1.42 (inactive) and -0.865 (inactive); in test [8], -0.333 and -0.269; in test [9], -0.52 and 0.331; in test [10], -0.28 (inactive) and -0.0127 (inactive); in [11], 0.127 and 0.0729; in test [12] it was -8.76 (active) and -8.55 (active). In addition, the z-score in test [13] is -0.683 (inactive) and -0.737 (inactive); in test [15], 0.483 (inactive) and 0.79 (inactive); in [16] it was -0.638 (inactive) and -0.599 (inactive); in test [17] it was 0.479 (inactive) and 0.435 (inactive); in [18] it was 0.008 (inactive) and 0.189 (inactive); in test [19] it was -0.861 and -0.602. Moreover, the composite z-score in [14] is -0.94 (inactive) and -0.709 (inactive); in test [20], -0.0893 and 0.0773.
With `CCCCN1CC=CC23O[C@@H]4C=CCCOC(=O)C4[C@H]2C(=O)N(C(C)CO)[C@@H]3C1=O` (stereo not given in full), the z-score in test [1] was -0.301 and -0.336; in test [2] it was -0.457 and -0.57; in test [3] it was -0.469 and -0.612; in test [4], 1.07 and 0.893; in [5], -0.736 and -0.717; in [6] it was -0.494 and -0.753. Moreover, the z-score is -0.433 (inactive) and -0.828 (inactive) in [7]; -0.129 and 0.0982 in test [8]; -0.686 and -0.347 in [9]; 0.237 (inactive) and -0.595 (inactive) in [10]; 0.169 and -0.388 in [11]; -0.288 (inactive) and 1.12 (inactive) in test [12]. Further, the z-score in [13] is -0.201 (inactive) and -0.715 (inactive); in test [15] it was 0.329 (inactive) and 0.137 (inactive); in test [16], -0.891 (inactive) and 1.05 (inactive); in [17] it was 0.0926 (inactive) and -0.474 (inactive); in [18], -0.25 (inactive) and -0.564 (inactive); in test [19] it was -0.157 and -0.53. The composite z-score was -0.755 (inactive) and -2.42 (inactive) in [14]; -0.0062 and 0.744 in test [20].
With `CC(C)=NO[C@@H](C)c1cc(-c2c(C)cc(C)cc2C)no1`, the z-score in test [1] is -0.846; in test [2], 0.38; in test [3] it was -0.242; in [4], -0.309; in test [5], -0.416; in test [6], -0.182. In addition, the z-score in [7] is 0.478 (inactive); in test [8], -0.328; in test [9], -0.39; in [10] it was 0.0477 (inactive); in test [11] it was -0.18; in test [12], -2.48 (inactive). Further, the z-score was 0.672 (inactive) in test [13]; 0.499 (inactive) in [15]; -0.395 (inactive) in test [16]; -0.328 (inactive) in test [17]; -2.9 (inactive) in test [18]; 0.0684 in [19]. In addition, the composite z-score in test [14] is -2.98 (inactive); in [20], 0.0251.
Turning to `C=CCN(C(=O)C(c1cccs1)N(CCOCCO)C(=O)/C=C\C(=O)O)c1ccc(OC)cc1` (stereo not given), the z-score is 0.995 and 1.98 in test [1]; 0.372 and -0.509 in test [2]; 1.23 and 0.751 in test [3]; 1.3 and 1.57 in [4]; 0.566 and 0.95 in test [5]; 0.506 and 1.39 in test [6]. Further, the z-score in test [7] was -2.4 (inactive) and 1.53 (inactive); in [8], -0.0898 and 0.302; in test [9], -1.19 and 0.702; in [10] it was 0.18 (inactive) and 0.294 (inactive); in test [11], 0.591 and 0.232; in [12], -1.32 (inactive) and -1.58 (inactive). Further, the z-score in [13] was 0.0173 (inactive) and 0.605 (inactive); in test [15], 1.07 (inactive); in test [16], -1.64 (inactive) and -1.09 (inactive); in [17], 0.997 (inactive) and 1.72 (inactive); in test [18], 1.21 (inactive) and 2 (inactive); in test [19] it was 1.25 and 0.952. The composite z-score in test [14] was -1.05 (inactive) and -2.65 (inactive); in test [20], 0.336 and -0.325.
On to `CCOC(=O)[C@@H]1CC2O[C@]23C[C@@H]1C(=O)N1CCC[C@@H]1[C@H]3O[Si](C)(C)C(C)(C)C` (stereo not given in full), for which the z-score in test [1] was -0.889 and -0.825; in test [2], 0.838 and 0.26; in [3] it was -0.526 and -0.885; in test [4], 0.0049 and -3.22; in [5], -0.55 and -0.467; in test [6], -0.904 and -1.08. Further, the z-score is -0.744 (inactive) and -0.631 (inactive) in test [7]; -0.387 and -0.407 in [8]; 0.781 and -1.86 in [9]; -0.438 (inactive) and -0.287 (inactive) in test [10]; -0.464 and -0.0421 in [11]; -0.648 (inactive) and -2.06 (inactive) in [12]. The z-score in test [13] was -0.645 (inactive) and -0.942 (inactive); in [15], 0.167 (inactive) and 0.0117 (inactive); in test [16] it was -0.159 (inactive) and -0.702 (inactive); in [17], 0.215 (inactive) and -0.512 (inactive); in [18], -0.215 (inactive) and -0.122 (inactive); in test [19], -0.586 and -0.593. Also, the composite z-score in test [14] was -0.0009 (inactive) and -0.513 (inactive); in [20], 0.0618 and -0.142.
